Tested on: PhhR/P_H16_RS18365 L-phenylalanine biosensor (pEH137)
Test: relative induction of RFP reporter vs primary effector; higher = stronger activation
Details: inducer concentration 5 mM; 6 h; Cupriavidus necator H16; minimal medium + 0.4% gluconate
Experimental: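 Orthogonality screen of 21 primary inducers against 21 transcription factor/inducible promoter–mRFP biosensors in C. necator H16 in minimal medium, robotic 96-well format, 5 mM inducer, 30 °C. OD-normalised RFP fluorescence was read 6 h later and expressed as relative induction (%) = 100 × (FL compound − FL uninduced)/(FL primary inducer − FL uninduced); mean of n=4. Cognate pairs (100% by definition) omitted.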

| Structure (SMILES) | relative induction of RFP reporter |
| --- | --- |
| O=CO [formate] | -0.0153% |
| O=C(O)c1ccccc1 [benzoate] | -0.383% |
| O=C(O)C(O)C(O)C(=O)O (configuration not stated) [tartrate] | 0.258% |
| O=C(O)C(=O)c1ccccc1 [phenylglyoxylate] | -0.366% |
| C=C(CC(=O)O)C(=O)O [itaconate] | -0.415% |
| O=C(O)C1CCCCC1 [cyclohexane-1-carboxylate] | -0.0509% |
| CC(=O)C(C)O (configuration not stated) [acetoin] | -0.273% |
| O=C(O)CCO [3-hydroxypropanoate] | -0.273% |
| O=c1[nH]c(=O)c2nc[nH]c2[nH]1 [xanthine] | -0.134% |
| O=C(O)c1ccc(O)c(O)c1 [3,4-dihydroxybenzoate] | -0.638% |
| O=C(O)CS(=O)(=O)O [sulfonatoacetate] | -0.174% |
| O=C(O)c1ccccc1O [salicylate] | -0.155% |
| C=CC(=O)O [acrylate] | -0.318% |
| OC1OC[C@H](O)[C@H](O)[C@H]1O (mixture of isomers) [L-arabinose] | -0.00622% |
| N[C@@H](Cc1ccc(O)cc1)C(=O)O [L-tyrosine] | -0.541% |
| Nc1ccccc1C(=O)C[C@H](N)C(=O)O [L-kynurenine] | -0.316% |
| NCCC(=O)O [β-alanine] | -0.6% |

Reference: the supplement of paper PMC7057948, “A genome-wide approach for identification and characterisation of metabolite-inducible systems” (Nature Communications, 2020)
